According to PubChem BioAssay (Tox21):
Results filed as inconclusive are left out. Unmarked numbers belong to inactive results. Active and inactive are the calls of the source. Calls come from the whole dose curve.

Each compound was assayed against Progesterone receptor (Homo sapiens) (UniProt P06401) (assay: qHTS assay to identify small molecule agonists of the progesterone receptor (PR) signaling pathway (AID 1346784; note: nearly all actives have a fitted effect of over 30% in size)). Conditions: PR-UAS-bla HEK293T, beta-lactamase FRET ratio, 16 h; series mostly up to 92.4 µM.
Source text: U.S. Tox21 Program National Center for Advancing Translational Sciences [NCATS] NIH Chemical Genomics Center [NCGC] U.S. Environmental Protection Agency [EPA] National Institutes of Environmental Health Sciences [NIEHS] National Toxicology Program [NTP] U.S. Food and Drug Administration [FDA] […] Endocrine disrupting chemicals (EDCs) and their interactions with steroid hormone receptors like PR causes disruption of normal endocrine function. To identify the compounds that activate PR signaling, a PR-UAS-bla GripTite cell line i.e. PR-UAS-bla HEK 293T (Invitrogen, Carlsbad, CA, USA) containing a beta-lactamase reporter gene under the control of an Upstream Activator Sequence (UAS) was used to screen Tox21 10K compound library.
Tox21 Assay Protocol Summary: PR-UAS-bla HEK 293T cells were dispensed at 3,000 cells/5 uL of assay medium containing 2% charcoal stripped FBS per well into black wall/clear-bottom 1536-well plates using a Multidrop Combi (ThermoFisher Scientific, Waltham, MA) dispenser. After the assay plates were incubated at a 37C and 5% CO2 for 6hr, 23 nL of compounds dissolved in DMSO, positive controls or DMSO only was transferred to the assay plate by a Pintool station (Kalypsys, San Diego, CA). The plates were incubated at 37C and 5% CO2 for 16hr. Then 1 uL of LiveBLAzer B/G FRET substrate was added using a BioRAPTR FRD (Flying Reagent Dispenser, Aurora Discovery, San Diego, CA). After the plates were incubated at room temperature for 2 hours, fluorescence intensity was measured by an Envision plate reader (PerkinElmer, Shelton, CT).
% is set by controls: 0 for no effect and ±100 for the full control effect.

Sequence of Progesterone receptor (Homo sapiens) (P06401 whole entry, looked up): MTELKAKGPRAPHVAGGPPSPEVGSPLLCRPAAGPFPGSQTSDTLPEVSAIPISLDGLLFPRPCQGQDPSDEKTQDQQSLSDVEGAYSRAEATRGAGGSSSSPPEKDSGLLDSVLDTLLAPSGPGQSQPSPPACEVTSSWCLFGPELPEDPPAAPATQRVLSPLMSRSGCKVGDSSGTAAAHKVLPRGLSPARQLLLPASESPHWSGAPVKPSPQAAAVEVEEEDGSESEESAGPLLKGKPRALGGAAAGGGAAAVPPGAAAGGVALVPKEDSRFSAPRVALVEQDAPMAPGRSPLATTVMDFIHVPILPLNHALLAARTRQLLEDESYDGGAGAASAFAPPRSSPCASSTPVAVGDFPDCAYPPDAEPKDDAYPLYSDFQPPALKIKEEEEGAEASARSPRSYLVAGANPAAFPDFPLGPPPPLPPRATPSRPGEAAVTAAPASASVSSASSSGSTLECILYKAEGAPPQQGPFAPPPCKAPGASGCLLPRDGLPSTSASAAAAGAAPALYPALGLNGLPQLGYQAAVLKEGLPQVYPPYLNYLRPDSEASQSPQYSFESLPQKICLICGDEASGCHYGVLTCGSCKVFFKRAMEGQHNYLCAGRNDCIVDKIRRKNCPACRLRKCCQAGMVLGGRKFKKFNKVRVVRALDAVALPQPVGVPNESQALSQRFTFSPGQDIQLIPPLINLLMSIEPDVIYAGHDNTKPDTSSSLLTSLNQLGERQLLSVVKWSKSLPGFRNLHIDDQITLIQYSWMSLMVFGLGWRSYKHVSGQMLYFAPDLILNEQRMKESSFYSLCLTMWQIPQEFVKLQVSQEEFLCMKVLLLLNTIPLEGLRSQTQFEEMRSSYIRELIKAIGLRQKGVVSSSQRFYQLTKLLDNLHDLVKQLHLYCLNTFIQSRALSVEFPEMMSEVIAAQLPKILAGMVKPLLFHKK

SMILES	outcome	activation
O=C(CC(=O)c1ccccc1)c1ccccc1	inactive	
COCCO	inactive	
CNCC[C@@H](Oc1ccccc1C)c1ccccc1	inactive	
CC1(C)CCC(C)(C)c2cc(NC(=O)c3ccc(C(=O)O)cc3)ccc21	inactive	
CCCCCCCCCO	inactive	
CCCCOCCOCCOCCOCCO	inactive	
Cc1occc1S	inactive	
Cc1cc(CC(=O)O)c(C)n1-c1ccc(Cl)cc1	inactive	
ClC(Cl)(Cl)c1ccc(C(Cl)(Cl)Cl)cc1	inactive	
c1ccc(-c2nc[nH]c2-c2ccccc2)cc1	inactive	
CCN(CC)C(C)CN1c2ccccc2Sc2ccccc21 (stereo not given)	inactive	
Cc1cccc(Oc2ccccc2)c1	inactive	
CC(C)(Oc1ccc(Cl)cc1)C(=O)OCCCOC(=O)C(C)(C)Oc1ccc(Cl)cc1	inactive	
O=C(NS(=O)(=O)/C=C/c1cccs1)c1ccc(F)cc1Br	inactive	
CC1=CC(=O)/C(=C(/C)O)C(=O)O1	inactive	
Cc1ccccn1	inactive	
NC[C@H]1O[C@H](O[C@H]2[C@H](O)[C@@H](O[C@H]3O[C@H](CO)[C@@H](O)[C@H](N)[C@H]3O)[C@H](N)C[C@@H]2N)[C@H](O)[C@@H](O)[C@@H]1O		0.496% [at 8.39 µM]
CN(c1nccc(=O)[nH]1)C1CCN(c2nc3ccccc3n2Cc2ccc(F)cc2)CC1	inactive	
C=C(C)C(=O)OCCN(C)C	inactive	
O=C(O)C1CCC(C(=O)O)CC1 (stereo not given)	inactive	

SMILES	outcome	activation
CC(=O)NCCCS(=O)(=O)O	inactive	
CC(=O)/C(C)=C/C1C(C)=CCCC1(C)C (stereo not given)	inactive	
O=C(/C=C/c1ccc(O)c(O)c1)O[C@@H]1C[C@](O)(C(=O)O)C[C@@H](O)[C@H]1O	inactive	
CN1CCC(=C2c3ccccc3CCc3sccc32)CC1	inactive	
CC(=O)/C=C/C1C(C)=CCCC1(C)C (stereo not given)	inactive	
CC(=O)O[C@@H]1C(=O)O[C@@H]2[C@H]1OC(=O)[C@@H]2OC(C)=O	inactive	
Cn1c(N)nc2nc[nH]c2c1=O	inactive	
CC(C)(C)C1CCCCC1O (stereo not given)	inactive	
CCCC(=O)OCC	inactive	
Oc1ccc2c(c1)OCO2	inactive	
O=CNc1ccccc1	inactive	
Nc1nc(N)c2nc(CNc3ccc(C(=O)N[C@@H](CCC(=O)O)C(=O)O)cc3)cnc2n1	inactive	
CCCCOc1ccc(CC(=O)NO)cc1	inactive	
Cc1cccc(OCCOc2cccc(C)c2)c1	inactive	
CCCCCc1ccc(N)cc1	inactive	
C=Cc1c(C)c2cc3[nH]c(cc4nc(cc5nc(cc1[nH]2)C(C)=C5CCC(=O)O)C(CCC(=O)O)=C4C)c(C)c3C=C	inactive	
O=C(O)C(c1ccc(Cl)cc1)c1ccc(Cl)cc1	inactive	
CN1CCC[C@@H]1c1cccnc1	inactive	
O=[N+]([O-])c1cccc(Cl)c1Cl	inactive	
CN(C)CC/C=C1\c2ccccc2COc2ccccc21	inactive	
